# Assay results reported in PubChem BioAssay (NCI).
# This is part of a sample that, as a whole, favours compounds with a hit. Of some 83,000 tested, about 20% had one in any assay.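 Cells were grown in 96-well plates and exposed to the test compound at a single concentration for 48 hours; results are reported as percent growth, with values below 10 considered active.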 A number with no mark means an inactive call. The source made the active and inactive calls.
# Tested on: OVCAR-3 ovarian
# Experiment: NCI-60 one-dose screen, 48 h (100 = growth as untreated, 0 = no growth, -100 = all killed)
# Conditions: 10 µM unless noted
row,Compound,growth
1,COc1ccc(Cn2cc3c(c2-c2ccccc2)CCc2cnoc2-3)cc1OC,13.8%
2,Cc1ccc2c(O)c(O)cc(NC(C)CCCN)c2n1 (stereo not given),10.8%
3,CC(C)(C)c1ccc([I+]c2ccc(C(C)(C)C)cc2)cc1,2.92% (active)
4,COC(=O)/C(Br)=C/c1c[nH]c2ccc(Br)cc12,82.6%
5,COC(=O)c1ccc2[nH]c(O)c(C(=Nc3ccc(N(C)C(=O)CN4CCN(C)CC4)cc3)c3cccc(OC)c3)c2c1,10.5%
6,C#CCCCCCCC[C@@H]1OC(=O)[C@H]([C@@H](C)CC)NC(=O)[C@@H]([C@@H](C)CC)NC(=O)CC(=O)[C@@H]1C,103%
7,COC(=O)c1ccc2[nH]c(O)c(C(=Nc3ccc(N(C)C(=O)CN4CCN(C)CC4)cc3)c3ccc(C)cc3)c2c1,-60.2% (active)
8,COC(=O)C(C)[C@H]1CC[C@@H]2[C@]1(C)CC=C1[C@]23C=C[C@]2(C[C@@H](OC(C)=O)CC[C@]12C)C(C(=O)OC)C3C(=O)OC (stereo not given in full),86.4%
9,Cc1nc2c(nnn2-c2ccccc2)c2nc(-c3ccccc3)oc(=O)c12,117%
10,CC(O)C(N)=O (stereo not given),107%
11,Nc1nc2c(c3cnccc13)C(c1cccc(Cl)c1)Cc1cnccc1-2 (stereo not given),10.1%
12,CC(=O)OCC1O[C@@H](OC(C)=O)[C@@H](NC(=O)NS(=O)(=O)c2ccccc2)C(OC(C)=O)[C@@H]1OC(C)=O (stereo not given in full),110%
13,CCOC(=O)c1ccc2n1CCCc1cnc(NC(C)=O)nc1-2,107%
14,CCCCCCCCCCCCCCCCCC1=NCCN1CCNC(C)=O,94.7%
15,Clc1ccc(N/N=C(/c2ccccc2)c2ccccn2)nc1,40.7%
16,COc1ccc(-n2nnnc2-c2cn[nH]c2C(F)(F)F)cc1,104%
17,COc1cc2ncnc(-n3ncc4cc(NC(=O)Nc5ccc(Cl)c(Cl)c5)ccc43)c2cc1OC,-65.5% (active)
18,CCOC(=O)c1c(C)oc2ncnc(Nc3ccc(C(=O)NCCc4ccccc4)cc3)c12,97.3%
19,CC(=O)/C(=C/c1ccc(-c2ccccc2)cc1)C(=O)c1ccccc1,89.4%
20,N=C(N)c1ccc(-c2ccc(-c3ccc(F)cc3)s2)cc1,-92.4% (active)

row,Compound,growth
1,NC(=O)CC(NC(=O)COc1ccc(Cl)cc1Cl)C(=O)O (stereo not given),106%
2,Cc1nc(NC(=O)NC2CCCCC2)sc1C(=O)NN,99.5%
3,CCOC(=O)C1=C(C(F)(F)F)NC(=S)NC1CN1C(=O)c2ccccc2C1=O (stereo not given),108%
4,NC(=O)c1c(Nc2ccccc2)nn2cc(-c3nc4ccccc4s3)c(N)nc12,107%
5,O=C(/C=C/c1ccc(Br)cc1)c1ccccc1,93.3%
6,Cc1c(O)c(N=Nc2ccc(C(=O)O)c(O)c2)c2ccccc2c1O,108%
7,COc1ccc2c(c1)/C(=C/c1c(-c3cc(OC)c(OC)c(OC)c3)nc3sccn13)C(=O)N2,99.5%
8,CCOC(=O)c1cc(C(=O)c2ccc(Br)cc2)n2cc(C)cc(C)c12,104%
9,COc1cccc(Cn2cc3c(c2)-c2oncc2CC3)c1,-30.4% (active)
10,CCCCCSc1ccc2nc(NC(=O)OCC)sc2c1,-7.09% (active)
11,COc1ccc(C2C3(C#N)C(N)=NC(=C(C#N)C#N)C23C#N)cc1OC (stereo not given),109%
12,CCCCCCCCCCCCCCCC[n+]1cccc(C#N)c1,35.5%
13,CC(C)OC(=O)c1ccc2n1CCCc1cnc(Nc3ccccc3)nc1-2,84.7%
14,COc1cc(Cn2ccc3c2-c2oncc2CC3)cc(OC)c1,4.85% (active)
15,COC(=O)c1ccc(C(=Nc2ccc(N(C)C(=O)CN3CCN(C)CC3)cc2)c2c(O)[nH]c3ccc(C(=O)OC)cc23)cc1,28.3%
16,COc1cccc2c1nc1cccc(OC)c1[n+]2[O-],101%
17,CC(=O)NNC(=O)c1sc(NC(C)=O)nc1C,103%
18,CCOC(=O)NNc1[nH]c(-c2ccc(OC)cc2)cc1C#N,107%
19,COc1cc(N)c2nccc(C)c2c1OC,111%
20,CCOC(=O)c1c2c(cn1Cc1ccccc1)-c1oncc1CC2,103%
